# BAZ2B inh – qHTS Assay for Inhibitors of BAZ2B. AlphaScreen BAZ2B-H3K14Ac peptide displacement. Potency, µM (top dose mostly 114 µM), for the others: top-dose activity change, negative = inhibition, most hits filed as inhibitors. hit rate 4.4% among 360,000. AID 504333, 2011; further: potency means the concentration at half of the fitted maximal effect; on the % scale 0 is the no-effect control and ±100 the full control effect; nearly all actives have a fitted effect of over 60% in size
#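 Multi-concentration screen (max 110 uM) measuring displacement of acetylated histone H3 peptide from BAZ2B by AlphaScreen, using 50 nM protein, 50 nM peptide and 10 ug/mL streptavidin donor plus Ni-chelate acceptor beads.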
# JMJD2A Tudor inh – qHTS Assay for Inhibitors of JMJD2A-Tudor Domain. Lysine-specific demethylase 4A (Homo sapiens), O75164. AlphaScreen JMJD2A-Tudor / H3K4me3 peptide binding. Potency, µM (doses to about 114 µM), inactives show at the top dose activity change, negative = inhibition, hits mostly inhibitors. hit rate 4.4% among 390,000; further: potency means the concentration at half of the fitted maximal effect; on the % scale 0 is the no-effect control and ±100 the full control effect; nearly all actives have a fitted effect of over 50% in size
# G9a inh – qHTS Assay for Inhibitors of Histone Lysine Methyltransferase G9a; Histone-lysine N-methyltransferase EHMT2 (Homo sapiens), Q96KQ7; G9a H3K9 monomethylation, AlphaScreen, 2 h; Potency, µM (top dose mostly 102 µM), inactives show at the highest dose activity, negative = inhibition, most hits filed as inhibitors; hit rate 8.8% among 350,000; further: potency means the concentration at half of the fitted maximal effect; on the % scale 0 is the no-effect control and ±100 the full control effect; nearly all actives have a fitted effect of over 75% in size
# Target sequence (Q96KQ7 913-1193 limits assumed): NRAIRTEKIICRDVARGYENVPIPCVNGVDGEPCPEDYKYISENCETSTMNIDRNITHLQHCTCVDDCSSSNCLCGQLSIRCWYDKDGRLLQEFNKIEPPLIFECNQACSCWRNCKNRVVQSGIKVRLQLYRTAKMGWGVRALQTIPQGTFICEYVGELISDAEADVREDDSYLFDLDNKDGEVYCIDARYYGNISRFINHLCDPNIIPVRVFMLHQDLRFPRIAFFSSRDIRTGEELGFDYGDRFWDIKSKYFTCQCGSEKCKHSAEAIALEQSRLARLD
#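 Readings reflect AlphaScreen signal from monomethyl-H3K9 antibody detection. HMT at 20 nM; substrate b-H3K9 500 nM; cofactor SAM 20 uM; 2 h RT reaction; compounds tested as titrations in qHTS with 15 min preincubation.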
# PLK1 PBD inh – qHTS for Inhibitors of PLK1-PDB (polo-like kinase 1 - polo-box domain): Primary Screen | Plk1 PBD binding of FITC phosphopeptide, fluorescence polarization | Potency, µM, without a hit: max response, negative = inhibition, usual class: inhibitors | AID 720504, 2013 | hit rate 2.8% among 360,000 | Serine/threonine-protein kinase PLK1 (Homo sapiens), P53350; further: potency means the concentration at half of the fitted maximal effect; series mostly up to about 57 µM; on the % scale 0 is the no-effect control and ±100 the full control effect; nearly all actives have a fitted effect of over 65% in size
# PI5P4Ka inh – qHTS for Inhibitors of phosphatidylinositol 5-phosphate 4-kinase (PI5P4K); Phosphatidylinositol 5-phosphate 4-kinase type-2 alpha (Homo sapiens), P48426; PI5P4Kalpha enzyme, ADP-Glo luminescence, 60 min; active compounds read low; max response, %; hit rate 1.2% among 330,000; AID 652105, 2013; active means max response of -50% or lower; inconclusive means between -30% and -50%; inactive means -30% or higher; further: value at the top dose of about 77 µM; on the % scale 0 is the no-effect control and ±100 the full control effect
# Target sequence (P48426 whole entry, looked up): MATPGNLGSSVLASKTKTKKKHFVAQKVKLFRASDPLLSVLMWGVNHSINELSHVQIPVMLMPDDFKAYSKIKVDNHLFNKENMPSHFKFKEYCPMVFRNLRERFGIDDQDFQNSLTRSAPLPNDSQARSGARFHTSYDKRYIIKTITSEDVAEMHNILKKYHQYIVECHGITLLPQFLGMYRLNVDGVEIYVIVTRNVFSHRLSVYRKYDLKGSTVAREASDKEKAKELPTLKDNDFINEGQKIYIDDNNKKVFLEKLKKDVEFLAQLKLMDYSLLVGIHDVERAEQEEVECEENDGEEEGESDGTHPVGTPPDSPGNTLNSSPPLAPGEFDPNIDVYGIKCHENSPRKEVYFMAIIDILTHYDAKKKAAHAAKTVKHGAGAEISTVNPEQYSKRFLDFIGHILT
#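 Single end-point luminescence (ADP-Glo) quantified ADP from PI5P4Kalpha turnover; ATP 5 microM final, 1 h at RT, 0.1% CHAPS and 0.28 mM EGTA in HEPES pH 7.4.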
# HP1b chromo inh – HTS for Inhibitors of HP1-beta Chromodomain Interactions with Methylated Histone Tails; AlphaScreen HP1-beta / biotin-H3K9me3 peptide binding; Potency, µM (series often up to 114 µM), without a hit: at the highest dose activity change, negative = inhibition, hits mostly inhibitors; hit rate 0.56% among 390,000; AID 540317, 2011; further: potency means the concentration at half of the fitted maximal effect; nearly all actives have a fitted effect of over 70% in size
#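 AlphaScreen: HP1-beta (50 nM) preformed 30 min with biotin-H3(1-18)K9me3 peptide (50 nM) in PBS pH 7.4, 0.01% Tween-20. Compound added for 30 min at RT, then streptavidin donor/nickel chelate acceptor beads (10 ug/mL) for 30 min.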
# Numbers without * were called inactive; u = inconclusive; x = no result shown; [ ] = remark or other dose. An excerpt weighted towards active compounds, which were near 12% of everything screened. Unless noted, the call rests on the fitted dose curve; in most records, active means well fitted curve in the direction sought with a large enough effect; inconclusive means small, poorly fitted or top-dose-only effect, or another doubt; inactive means no such curve, though single readings can be large; an effect the other way counts as inactive or inconclusive.
SMILES,BAZ2B inh,JMJD2A Tudor inh,G9a inh,PLK1 PBD inh,PI5P4Ka inh,HP1b chromo inh
C=CC1=C2C=C(C3CC3)N(CCCN(CC)CC)C=C2C(=O)C(C)(OC(=O)c2ccco2)C1=O (centres undefined),x,-13.1%,x,-10.9%,-4.9,38.0%
CC(C)(C)c1ccc(-c2nc(SCCOc3ccc(Cl)cc3)n3[nH]c(=O)cc3n2)cc1,50.1µM*,u,17.9%[59 µM],x,x,43.7%
COCCNc1nc(=S)[nH]c2cc(OC)c(OC)cc12,-28.2%,u,35.5µM*,-12.0%,0.2,40.4%
COC(=O)[C@@]1(Cc2ccc(F)cc2)[C@H]2c3cc(C(=O)N4CCCC4)n(Cc4ccc(C(F)(F)F)nc4)c3C[C@H]2CN1C(=O)c1ccccc1,u,u,50.1µM*,-9.2%,2.1,4.6%
Cc1ccc(N2C(=O)c3ccccc3C2C(=O)c2ccc(O)cc2O)cc1 (centres undefined),28.2µM*,79.4µM*,u,-7.8%,-65.7*,-7.8%
COc1ccc(-c2sc3cc(OC)c(OC)cc3c2C#CCO)cc1,x,20µM*,x,-13.1%,5.0,24.2%
O=c1cc(-c2ccccc2)nc(SCc2nc(-c3cccc(C(F)(F)F)c3)no2)[nH]1,1.0%,-11.0%,-14.3%[59 µM],x,x,26.3%[57 µM]
CCCCn1c(N)c(N(CCOC)C(=O)c2cc(-c3ccccc3Cl)nc3ccccc23)c(=O)[nH]c1=O,29.9%,-7.6%,-25.7%,-2.1%,7.9,12.3%
CC(C)C1CC(CCNCc2ccc(N(C)C)cc2)(c2ccccc2)CCO1 (centres undefined),25.1µM*,31.6µM*,35.5µM*,-9.6%,15.2,u
CCN1CCN(c2ccc(S(=O)(=O)N3CCOCC3)cc2NC(=O)/C=C/c2ccc(OC)cc2OC)CC1,-38.3%,-29.0%,39.8µM*,0.4%,-0.7,-3.4%
Nc1ccnn1Cc1ccncc1,2.5%,-9.6%,x,-10.7%,0.9,31.9%
CCn1c2ccccc2c2cc(N)ccc21,-32.4%,u,5.62µM*,-16.9%,-23.3,u
C=C1CCN(c2ccc(C(=O)O)cc2[N+](=O)[O-])CC1,x,-14.3%,x,u,-14.9,56.0%
Cc1sc2ncnc(N/N=C/c3cccc(O)c3)c2c1C,u,u,9.1%,3.3%,4.0,-13.4%
Cc1c(C(=O)NCc2ccccc2Cl)sc2ncnc(N(C)C3CCCCC3)c12,1.1%,-10.7%,-21.2%[59 µM],x,x,44.5%
C=CCn1c(Cc2cccs2)nnc1SCC(=O)c1cccc(Br)c1,-7.1%,-25.2%[57.1 µM],31.6µM*,u,u,29.3%
CC(C)N1CCC(C)(C(=O)Nc2cccc(Oc3ccccc3)c2)C1 (centres undefined),x,x,x,-2.4%,5.9,x
COc1ccc(OC)c(N2C(=O)[C@@H]3C(c4ccccc4Cl)=NO[C@@H]3C2=O)c1,31.6µM*,u,25.7%[2.33 µM],18.9µM*,-65.6*,17.8µM*
COc1ccc(NC(=O)Nc2nnc([C@H]3C[C@H](O)[C@@H](CO)O3)s2)cc1,x,x,x,7.0%,-11.0,x
COc1ccc(NC(=O)c2csc(C)c2)cc1OC,-3.3%,-2.2%,29.3%,5.6%,0.8,24.9%
CCOC(=O)c1c(O)c(Cl)c(C)[nH]c1=O,x,79.4µM*,-9.7%,26.7µM*,-15.8,4.8%
COc1cc(NC(=O)c2c3c(nc4ccccc24)CCC3)cc(OC)c1,-20.4%,6.3%,8.6%,-4.2%,-2.4,u
Cc1cc(Nc2ccccc2)c2c([N+](=O)[O-])c(C)cc(C)c2n1,31.6µM*,25.1µM*,22.4µM*,0.3%,19.1,39.8µM*
Cc1c(Br)cc(F)c([S+](=O)([O-])N2CCN([S+](=O)([O-])c3ccc4c(c3)OCCO4)CC2)c1F,x,-25.3%,x,x,x,x
COc1ccc(-c2nnc(SCC(=O)NC3CCCC3)nc2-c2ccc(OC)c(OC)c2)cc1OC,1.9%,-6.7%,-1.3%[59 µM],x,x,31.7%
SMILES,BAZ2B inh,JMJD2A Tudor inh,G9a inh,PLK1 PBD inh,PI5P4Ka inh,HP1b chromo inh
O=C(/C=C/c1ccc(Cl)cc1Cl)N1CCN(c2ccccc2[N+](=O)[O-])CC1,u,u,39.8µM*,-4.4%,-1.8,u
O=C(CN1C(=O)/C(=C\c2ccco2)SC1=S)Nc1ccc(O)cc1C(=O)O,39.8µM*,5.1%,-2.6%[0.0925 µM],16.8µM*,-62.0*,21.9%
COc1ccc(S(=O)(=O)Nc2ccc(N3CCOCC3)cc2)cc1Br,u,u,10µM*,-11.1%,7.3,-17.0%
COc1cc(Cl)c(C)cc1NC(C)C(=O)Nc1cc(C(F)(F)F)ccc1N1CCOCC1 (centres undefined),u,-27.0%,-7.4%[59 µM],2.0%,-4.3,8.4%
O=C(Nc1cccc(NC(=O)c2ccc3c(c2)OCO3)c1)c1ccccc1,u,-12.8%,7.4%,-2.5%,1.5,4.9%
O=C(NNc1ccccc1)Nc1ccccc1F,u,-13.4%,50.1µM*,-13.3%,-2.8,3.9%
COc1ccc(-c2csc(Nc3ncccc3C)n2)cc1OC,u,u,u,-1.5%,-4.9,-4.1%
CCOC(=O)c1ccc(NC(=O)NNC(=O)CCc2ccc(OC)cc2)cc1,-1.3%,-15.9%,x,-13.9%,-2.1,25.1%
CC1=C(C#N)C(c2ccccc2)C2=C(N1)c1ccccc1C2=O (centres undefined),31.6µM*,22.4µM*,44.7µM*,u,-8.2,u
CCOc1ccc(/C=N/NC(=O)C(=O)N2CCCCCC2)c2ccccc12,70.8µM*,-23.4%,21.5%,1.1%,13.4,8.0%
Cc1c(Cl)ccc2c1NC(=O)C21NC(CCC(N)=O)[C@H]2C(=O)N(c3ccc(Cl)cc3)C(=O)[C@H]21 (some centres undefined),0.5%,-22.2%,39.8µM*,-13.6%,-4.4,59.7%
Cc1ccc(C2Nc3cccc4cccc(c34)N2)s1,u,u,12.6µM*,u,-24.8,u
Cc1ccc(C(=O)CC2(O)C(=O)N(Cc3ccccc3F)c3ccccc32)cc1 (centres undefined),u,-20.1%,-23.4%[59 µM],x,x,17.4%
CSc1nc(N)nc2c1ncn2CC(=O)Nc1ccc(C)c(C)c1,x,-7.2%,x,-5.1%,-7.6,46.2%
CN(c1ccccc1)c1nc(C#N)nc(N2CCOCC2)n1,x,1.5%[57.1 µM],x,x,x,32.5%[57 µM]
